“And” between values parts separate entries of the source, which are not always exact repeats. Identical values can stand only once. Results filed as inconclusive are left out. Where a call stands in place of a potency, no number is given. Where a structure was tested more than once in an assay, its records may differ in their call. The source made the active and inactive calls. Calls follow the shape of the dose curve; as a rule, active = well fitted curve in the direction sought with a large enough effect; inconclusive = small, poorly fitted or top-dose-only effect, or another doubt; inactive = no such curve, though single readings can be large; an effect the other way counts as inactive or inconclusive.
Columns and labels:
[1] = MultiTox-Fluor Cytotoxicity Assay - LYMP1-003 - Dead Cells (AID 961); settings: LYMP1-003 lymphoblastoid cells, dead-cell protease fluorescence; series mostly up to 92.2 µM;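 also: cells exposed to compound for 16 h at 37 °C; nearly all actives have a fitted effect of over 70% in size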
How it was run: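 LYMP1-003 lymphoblastoid, 2500 cells/well, 5 hr settle then 16 hr cpd at 37 C; MultiTox-Fluor reagent 60 min RT; Ex/Em 485/520 dead-cell signal; norm. DMSO = 0%, 15 uM tetraoctylammonium bromide = 100%; Hill AC50.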

[2] = MultiTox-Fluor Cytotoxicity Assay - LYMP1-003 - Live Cells (AID 962); settings: LYMP1-003 lymphoblastoid cells, MultiTox-Fluor live-cell protease fluorescence; series mostly up to 92.2 µM;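 also: cells exposed to compound for 16 hours at 37 °C; cytotoxic hits lower the live-cell protease signal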
How it was run: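 Human lymphoblastoid line LYMP1-003 in complete culture medium, treated 16 hr with titrated compounds. Viable cells quantified via cell-permeant GF-AFC substrate fluorescence; AC50 derived by Hill fitting.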

[3] = Cell Viability - LYMP1-003 - Assay at 24 hr (AID 963); settings: LYMP1-003 lymphoblastoid cell viability; series mostly up to 92.2 µM
How it was run: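 The lymphoblastoid line was treated with titrated compounds for 24 hours, and viable cell number estimated from luciferase-based ATP luminescence.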

[4] = Cell Viability - LYMP1-003 - Assay at 40 hr (AID 964); settings: LYMP1-003 lymphoblastoid viability; series mostly up to 92.2 µM; also: nearly all actives have a fitted effect of over 60% in size
How it was run: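 Acute toxicity is scored as a concentration-dependent loss of intracellular ATP in LYMP1-003 cells (2500/well, complete medium) after 40 hr at 37 C, measured by CellTiter-Glo luminescence; AC50 values derive from standard Hill modelling.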

[5] = Cell Viability - LYMP2-003 (AID 965); settings: LYMP2-003 lymphoblastoid cell viability; series mostly up to 92.2 µM;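 also: cells exposed to compounds for 24 h before reading; nearly all actives have a fitted effect of over 50% in size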
How it was run: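 Acute cytotoxicity is scored as a concentration-dependent drop in intracellular ATP, measured by luciferase luminescence in human lymphoblastoid cells treated for 24 hours at 37 C. AC50 values derive from Hill-equation modelling.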

[6] = Cell Viability - LYMP2-004 (AID 966); settings: LYMP2-004 lymphoblastoid cell viability, qHTS; series mostly up to 92.2 µM; also: nearly all actives have a fitted effect of over 65% in size
How it was run: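 Viable-cell number estimated from ATP luminescence (CellTiter-Glo) in 2500 human lymphoblastoid cells/well after 24 hr at 37 C with compound. AC50 fitted to the standard Hill equation.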

[7] = Cell Viability - LYMP2-009 (AID 968); settings: LYMP2-009 lymphoblastoid cell viability; series mostly up to 92.2 µM; also: nearly all actives have a fitted effect of over 55% in size
[8] = Cell Viability - LYMP2-011 (AID 969); settings: LYMP2-011 lymphoblastoid cells viability; series mostly up to 92.2 µM; also: nearly all actives have a fitted effect of over 60% in size
How it was run: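 Cells seeded at 2500 per well rest 5 hr before compound addition, then incubate 24 hr at 37 C. CellTiter-Glo reagent is added for 30 min at room temperature before luminescence detection.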

[9] = Cell Viability - LYMP2-013 (AID 970); settings: LYMP2-013 lymphoblastoid cells viability; series mostly up to 92.2 µM; also: nearly all actives have a fitted effect of over 55% in size
How it was run: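 In complete culture medium, human lymphoblastoid cells were dosed for 24 hr at 37 C, with tetraoctylammonium bromide (6.4pM to 92 uM) as positive control. Viability reflects luciferase-based ATP signal; AC50 derived from concentration-response curves.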

[10] = Cell Viability - LYMP2-015 (AID 971); settings: LYMP2-015 lymphoblastoid cell viability; series mostly up to 92.2 µM; also: nearly all actives have a fitted effect of over 55% in size
How it was run: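 AC50 values reflect Hill-model fits of ATP-based luminescence (CellTiter-Glo) from a human lymphoblastoid line, 2500 cells/well, treated 24 hr at 37 C.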

[11] = Cell Viability - LYMP2-017 (AID 972); settings: LYMP2-017 lymphoblastoid cell viability; series mostly up to 92.2 µM;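 also: cells exposed to compound for 24 hours at 37 °C; nearly all actives have a fitted effect of over 55% in size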
How it was run: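 In this qHTS format, lymphoblastoid cells in complete medium receive test compound for a day at 37 C before ATP content is quantified by luciferase luminescence. Reported AC50 figures come from standard Hill-equation curve fitting.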

[12] = Cell Viability - LYMP2-019 (AID 973); settings: LYMP2-019 lymphoblastoid cell line viability; series mostly up to 92.2 µM; also: nearly all actives have a fitted effect of over 55% in size
How it was run: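 AC50 values come from Hill-equation modelling of qHTS concentration-response curves, where viability is measured as luciferase-based ATP luminescence in the lymphoblastoid line after 24 hr compound exposure in complete culture medium.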

[13] = Cell Viability - LYMP2-023 (AID 975); settings: LYMP2-023 lymphoblastoid cell viability; series mostly up to 92.2 µM
How it was run: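 In this qHTS, ATP-based luciferase luminescence (CellTiter-Glo) is quantified in human lymphoblastoid cells after 24 hr compound treatment at 37 C; tetraoctylammonium bromide serves as positive control. Concentration-response curves are Hill-fitted to give AC50.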

[14] = Cell Viability - LYMP2-025 (AID 976); settings: LYMP2-025 lymphoblastoid cell viability; series mostly up to 92.2 µM
How it was run: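 Luminescent ATP readout after 24 hr treatment of a human lymphoblastoid line (LYMP2-025, 2500 cells/well, 37 C). Reagent developed 30 min at room temperature; AC50 fitted with the Hill equation.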

[15] = Cell Viability - LYMP2-002 (AID 977); settings: LYMP2-002 lymphoblastoid cell viability, qHTS; series mostly up to 92.2 µM;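 also: compound exposure lasted 24 h at 37 °C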
How it was run: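 Human lymphoblastoid cells, 2500/well, complete medium; 5 h 37 C settle; compound 24 h 37 C; CellTiter-Glo, 30 min RT; luminescence. Decrease in ATP = cytotoxicity; AC50 via Hill equation.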

[16] = Cell Viability - LYMP2-007 (AID 979); settings: LYMP2-007 lymphoblastoid cell viability; series mostly up to 92.2 µM;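 also: cells exposed to compound for 24 h before reading; nearly all actives have a fitted effect of over 60% in size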
How it was run: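 Measured via luciferase-based ATP quantitation: lymphoblastoid cells, 24 hr compound exposure at 37 C, AC50 from Hill fits.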

[17] = Cell Viability - LYMP2-008 (AID 980); settings: LYMP2-008 lymphoblastoid cell viability, qHTS; series mostly up to 92.2 µM; also: nearly all actives have a fitted effect of over 60% in size
How it was run: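 Measured: ATP-dependent luminescence, proportional to viable cell number, in human lymphoblastoid cells treated 24 hr with compound in complete culture medium. Values are AC50s from Hill-equation modelling of qHTS titrations.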

[18] = MultiTox-Fluor Cytotoxicity Assay - LYMP1-002 - Dead Cells (AID 960); settings: LYMP1-002 lymphoblastoid cells, dead-cell protease fluorescence; series mostly up to 46.1 µM; also: nearly all actives have a fitted effect of over 60% in size; also: potency is read from the fitted curve at half-maximal effect
How it was run: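 Concentration-dependent increases in membrane-leaked protease activity are quantified in LYMP1-002 cells after 16 hr treatment; values are normalized against DMSO and tetraoctylammonium bromide (15 uM) controls and AC50 derived by Hill modeling.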

[19] = Cell Viability - LYMP2-005 (AID 967); settings: LYMP2-005 lymphoblastoid cell viability; series mostly up to 92.2 µM
How it was run: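 qHTS viability screen in LYMP2-005 cells: 24 h at 37 C with compound, ATP luminescence via CellTiter-Glo, AC50 from Hill curves.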

[20] = molecular target: Alpha-galactosidase (Coffea arabica) (UniProt Q42656); test: Counterscreen for Glucocerebrosidase Inhibitors: qHTS Assay for Coffee Bean alpha-Galactosidase at pH 4.5 (AID 957); settings: purified coffee bean alpha-galactosidase, fluorogenic substrate; series mostly up to 76.9 µM
How it was run: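 Quantitative HTS of compounds (0.7 nM to 77 uM) against coffee bean alpha-galactosidase at pH 4.5, measuring 4-methylumbelliferone fluorescence released from 80 uM substrate.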

Alpha-galactosidase (Coffea arabica), sequence (Q42656 whole entry, looked up): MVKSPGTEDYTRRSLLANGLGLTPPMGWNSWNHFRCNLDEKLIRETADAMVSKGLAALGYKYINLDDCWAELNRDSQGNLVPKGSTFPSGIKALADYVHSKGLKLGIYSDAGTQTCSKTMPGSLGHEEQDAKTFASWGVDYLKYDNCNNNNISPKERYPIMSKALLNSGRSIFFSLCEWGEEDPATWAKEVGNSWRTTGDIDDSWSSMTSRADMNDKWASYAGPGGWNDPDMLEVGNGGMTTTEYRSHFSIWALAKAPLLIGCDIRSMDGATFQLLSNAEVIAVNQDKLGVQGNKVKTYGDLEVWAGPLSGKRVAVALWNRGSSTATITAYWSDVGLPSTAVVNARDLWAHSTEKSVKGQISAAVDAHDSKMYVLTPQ

Row | SMILES | outcome [1] | outcome [2] | outcome [3] | outcome [4] | outcome [5] | outcome [6] | outcome [7] | outcome [8] | outcome [9] | outcome [10] | outcome [11] | outcome [12] | outcome [13] | outcome [14] | outcome [15] | outcome [16] | outcome [17] | Potency [18] | outcome [19] | outcome [20]
1 | CCOC(=O)CC(SP(=S)(OC)OC)C(=O)OCC (centres undefined) | inactive | inactive | inactive | inactive | inactive | inactive | inactive | inactive | inactive | inactive | inactive | inactive | inactive | inactive | inactive | inactive | inactive |  |  | 
2 | CCC(C)(C)c1ccc(O)cc1 | inactive | inactive | inactive | inactive | inactive | inactive | inactive | inactive | inactive | inactive | inactive | inactive | inactive | inactive | inactive | inactive | inactive | inactive | inactive | 
3 | O=C(O)CCCc1ccc(N(CCCl)CCCl)cc1 | inactive | inactive | inactive |  |  |  |  |  |  |  |  | inactive | inactive | inactive | inactive |  |  | inactive |  | inactive
4 | Clc1ccc(C(c2ccc(Cl)cc2)C(Cl)(Cl)Cl)cc1 | inactive | inactive |  | inactive | inactive | inactive | inactive | inactive | inactive | inactive | inactive | inactive | inactive | inactive | inactive | inactive | inactive | inactive | inactive | 
5 | C[C@]1(O)CC[C@H]2[C@@H]3CCC4=CC(=O)CC[C@]4(C)[C@@]3(F)[C@@H](O)C[C@@]21C | inactive | inactive | inactive | inactive | inactive | inactive | inactive | inactive | inactive | inactive | inactive | inactive | inactive | inactive | inactive | inactive | inactive | inactive | inactive | 
6 | CC(C)C(=O)c1c(C(C)C)nn2ccccc12 |  |  |  |  |  |  |  |  |  |  |  |  |  |  |  |  |  |  |  | inactive
7 | CN(C)C(=O)Oc1ccc[n+](C)c1 |  |  |  |  |  |  |  |  |  |  |  |  |  |  |  |  |  |  |  | inactive
8 | Cn1c(=O)c2[nH]cnc2n(C)c1=O |  |  |  |  |  |  |  |  |  |  |  |  |  |  |  |  |  |  |  | inactive
9 | CC[N+](CC)(CC)CCOc1cccc(OCC[N+](CC)(CC)CC)c1OCC[N+](CC)(CC)CC |  |  |  |  |  |  |  |  |  |  |  |  |  |  |  |  |  |  |  | inactive
10 | CCN(CC)CCNC(=O)c1ccc(N)cc1 |  |  |  |  |  |  |  |  |  |  |  |  |  |  |  |  |  |  |  | inactive
11 | C[C@]12CCC(=O)C=C1CC[C@@H]1[C@@H]2CC[C@@]2(C)[C@H]1CC[C@]2(C)O | inactive | inactive | inactive | inactive | inactive | inactive | inactive | inactive | inactive | inactive | inactive | inactive | inactive | inactive | inactive | inactive | inactive |  | inactive | 
12 | NC1CCN(c2cccc(Cl)n2)CC1 |  |  |  |  |  |  |  |  |  |  |  |  |  |  |  |  |  |  |  | inactive
13 | NCCc1ccc(O)cc1 | inactive | inactive | inactive | inactive | inactive | inactive | inactive | inactive | inactive | inactive | inactive | inactive | inactive | inactive | inactive | inactive | inactive | inactive | inactive | inactive
14 | CN1C(C)(C)CCCC1(C)C |  |  |  |  |  |  |  |  |  |  |  |  |  |  |  |  |  |  |  | inactive
15 | CC(=O)OCC(=O)[C@@]1(O)CC[C@H]2[C@@H]3CCC4=CC(=O)CC[C@]4(C)[C@H]3C(=O)C[C@@]21C |  |  |  |  |  |  |  |  |  |  |  |  |  |  |  |  |  |  |  | inactive
16 | COP(=S)(OC)Oc1ccc(SC)c(C)c1 | inactive | inactive | inactive | inactive | inactive | inactive | inactive | inactive | inactive | inactive | inactive | inactive | inactive | inactive | inactive | inactive | inactive | inactive | inactive | 
17 | C[C@]12CCC(=O)C=C1CC[C@@H]1[C@@H]2CC[C@]2(C)C(=O)CC[C@@H]12 | inactive | inactive | inactive | inactive | inactive | inactive | inactive | inactive | inactive | inactive | inactive | inactive | inactive | inactive | inactive | inactive | inactive | inactive and 15.8 µM (active) | inactive | inactive
18 | CN1C[C@H](C(=O)N[C@]2(C)O[C@@]3(O)[C@@H]4CCCN4C(=O)[C@H](Cc4ccccc4)N3C2=O)C=C2c3cccc4[nH]cc(c34)C[C@H]21 | inactive | inactive | inactive | inactive | inactive | inactive | inactive | inactive | inactive |  | inactive |  | inactive | inactive | inactive | inactive | inactive |  |  | 
19 | CCCCCCCCCCCCCCCC(=O)NCCO |  |  |  |  |  |  |  |  |  |  |  |  |  |  |  |  |  |  |  | inactive
20 | CC(C)c1cccc(C(C)C)c1O | inactive | inactive | inactive | inactive | inactive | inactive | inactive | inactive | inactive | inactive | inactive | inactive | inactive |  | inactive | inactive | inactive | inactive | inactive | inactive
21 | Oc1ccc(Cl)cc1 | inactive | inactive | inactive | inactive | inactive |  | inactive | inactive | inactive | inactive | inactive | inactive | inactive | inactive | inactive | inactive | inactive | inactive |  | 

Reference: PubChem BioAssay (NCATS)
